# Screening data: PubChem BioAssay, National Center for Advancing Translational Sciences (NCATS)
# Compounds with a hit are over-represented: about 6.9% of the library has one in this group of screens.
# MCF10A rereplic – induces DNA re-replication in MCF 10a normal breast cells | MCF 10A DNA re-replication, Hoechst nuclear intensity, 48 h | Potency, µM (series often up to 46.1 µM), for inactives: at the highest dose activity, positive = re-replication, hits mostly activators | 2.9% of 350,000 active | AID 624296; note: potency is the fitted concentration of half-maximal effect; % of control where 0% means no effect; nearly all actives have a fitted effect of over 50% in size
# KB-V1 MDR tox – KB-V1 MDR subline cytotoxicity; Potency, µM (highest dose often 46.1 µM), most hits filed as cytotoxic; KB-V1 MDR cells viability, CellTiter-Glo, 72 h; AID 1347076; 3.4% of 400,000 active; note: potency is the fitted concentration of half-maximal effect; % is set by controls: 0 for no effect and ±100 for the full control effect; nearly all actives have a fitted effect of over 60% in size
#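 Readout: CellTiter-Glo luminescence, 10 min after addition. Cells: KB-V1 MDR subline, 72 h at 37 degrees C with compound. Analysis: corrected, normalized data fitted to concentration-effect curves.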
# Giardia killer – kills Giardia lamblia; Giardia lamblia trophozoite viability; activity change, % at 7.66 µM, hits read low; 0.15% of 340,000 active; AID 540267; in the data active = activity change below about -80%; inconclusive = between about -30% and that limit;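 note: parasites exposed to compound for two days anaerobically before the ATP read; % is set by controls: 0 for no effect and ±100 for the full control effect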
#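 Giardia trophozoites, 100 cells per well, were exposed to compounds for 48 hrs at 37 deg C under anaerobic conditions; viability was then read as ATP content by bioluminescence after 15-30 min at room temperature.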
# SW480 rerep – induces DNA re-replication in SW480 colon adenocarcinoma cells. Potency, µM (highest dose often 46.1 µM), for the others: at the highest dose re-replication activation, hits mostly activators. SW480 DNA re-replication, Hoechst DNA content imaging, 48 h. 1.8% of 340,000 active; note: potency is the fitted concentration of half-maximal effect; % of control where 0% means no effect; nearly all actives have a fitted effect of over 55% in size
#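 Readout is total intensity of Hoechst-stained nuclei, excited at 405 nm and collected at 500-530 nm. Compound treatment lasted 48 hr at 37 C in 5% CO2 before staining.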
# S-ASM inh – inhibitors of human secretory acid sphingomyelinase; P17405; placental ASM, HMU-PC fluorogenic substrate, 60 min; Potency, µM (series often up to 57.5 µM), inactives show at the top dose activity change, negative = inhibition, hits mostly inhibitors; 0.006% of 340,000 active; AID 504937; note: potency is the fitted concentration of half-maximal effect
# Target sequence (P17405 47-631 limits assumed): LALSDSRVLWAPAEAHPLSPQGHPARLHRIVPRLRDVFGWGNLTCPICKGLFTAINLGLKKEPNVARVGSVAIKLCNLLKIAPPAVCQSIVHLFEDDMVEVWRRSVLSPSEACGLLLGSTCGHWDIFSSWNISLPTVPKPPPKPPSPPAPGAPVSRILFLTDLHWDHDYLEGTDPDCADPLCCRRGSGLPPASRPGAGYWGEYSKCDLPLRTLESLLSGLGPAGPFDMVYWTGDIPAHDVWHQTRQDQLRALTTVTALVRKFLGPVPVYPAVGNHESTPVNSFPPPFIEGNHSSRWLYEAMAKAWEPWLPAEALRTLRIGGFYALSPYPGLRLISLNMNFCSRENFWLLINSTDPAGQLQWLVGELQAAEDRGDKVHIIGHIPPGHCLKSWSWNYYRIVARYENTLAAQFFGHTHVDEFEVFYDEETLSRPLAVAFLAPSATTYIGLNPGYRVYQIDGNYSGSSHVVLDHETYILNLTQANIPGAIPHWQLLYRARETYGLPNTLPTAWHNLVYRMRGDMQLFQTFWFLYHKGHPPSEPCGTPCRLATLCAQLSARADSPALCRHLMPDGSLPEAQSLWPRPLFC
#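 Human placenta-derived ASM enzyme was preincubated with compound for 10 minutes at room temperature, then given fluorogenic substrate HMU-PC0 (9 uM final) for 60 minutes at 37 °C; a pH 10 stop preceded fluorescence reading at Ex 386/Em 447 nm.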
# KB-3-1 tox – kills parental KB-3-1 adenocarcinoma cells; KB-3-1 viability, CellTiter-Glo ATP luminescence, 72 h; 1.4% of 400,000 active; Potency, µM (series often up to 46.1 µM), hits mostly cytotoxic; note: potency is the fitted concentration of half-maximal effect; % is set by controls: 0 for no effect and ±100 for the full control effect; nearly all actives have a fitted effect of over 60% in size
#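 Using CellTiter-Glo luminescence, growth of non-resistant KB-3-1 adenocarcinoma cells is assessed 72 h after pin-tool compound addition at 37 °C. Normalized responses across the concentration series yield fitted curves.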
# Active calls of the source: *; i = inactive; ? = inconclusive; / = no result shown. Unless noted, calls come from the whole dose curve; as a rule, active = well fitted curve in the direction sought with a large enough effect; inconclusive = small, poorly fitted or top-dose-only effect, or another doubt; inactive = no such curve, though single readings can be large; an effect the other way counts as inactive or inconclusive.
SMILES,MCF10A rereplic,KB-V1 MDR tox,Giardia killer,SW480 rerep,S-ASM inh,KB-3-1 tox
O=C(Nc1ccc(Cl)cn1)c1cccc2c(Br)cccc12,?,i,-18,?,2%,12µM*
CC(C)(C)c1ccc(C(=O)C2CC2)cc1,/,i,/,/,/,i
O=C(N/N=C/c1cc(Cl)cc(Cl)c1O)c1ccncc1,?,?,-12,?,-2%,?
O=C(CC(=O)NC1CCCCC1)N/N=C/c1ccc(Cl)cc1,-19%,i,-18,-4%,-2%,i
Cc1cccc(N2CCN(C(=O)c3c(-c4ccccc4)noc3C)CC2)c1C,3.7µM*,3.7µM*,-17,?,-1%,?
COc1ccc(/C=C/c2ccccn2)cc1,/,i,/,/,/,23µM*
CCn1ncc(Br)c1C(=O)Nc1ccc(F)cc1F,16µM*,?,13,21µM*,0%,i
CC(C)C(C)(C#N)NC(=O)CSc1ncnc2sc(-c3ccccc3)cc12 (centres undefined),14%,23µM*,3,-1%,-12%,i
C[C@]12c3[nH]c4cc(-c5ccco5)ccc4c3CCN1C(=O)[C@@H](CC(=O)NCc1cccc(C(F)(F)F)c1)C[C@@H]2C(=O)N1CCCCC1,-41%,?,-16,?,?,18µM*
CCOc1cc(/C=C2\CN(C)C/C(=C\c3ccc(O)c(OCC)c3)C2=O)ccc1O,0.73µM*,21µM*,-16,1.6µM*,-22%,7.3µM*
COc1ccc(Nc2ncnc3sc(-c4ccccc4)cc23)cc1,?,21µM*,2,7%,25%,?
COc1cc(/C=C/c2nc3ccccc3c(=O)[nH]2)ccc1O,/,?,/,/,/,i
CCSc1nc(C2CC2)cc(-c2cccs2)c1C#N,?,i,3,?,-7%,i
Cc1cc(N2CCCCC2)nc2ccc(NC(=O)/C=C/c3ccc(OCCC(C)C)cc3)cc12,/,i,/,/,/,i
CCCC(=O)Nc1cccc(NC(=O)c2ccc3c(c2)OCCO3)c1,?,i,?,?,-2%,i
CN(C(=S)NC(=O)c1ccccc1Br)C1CCCCC1,-1%,?,-4,5.8µM*,4%,i
Cc1nc2cc(C(F)(F)F)ccc2n1C,7%,i,-4,-6%,1%,i
CCCCOC(=O)c1ccc(NC(=O)c2cc(-c3ccccc3)on2)cc1,/,i,/,/,/,i
COCCCN=C1NN=C(c2cc(C)n(-c3ccccc3)c2C)CS1,?,i,-8,?,-1%,i
CCOC(=O)c1ccccc1NC(=O)c1cc2c(=O)oc3ccc(C)cc3c2s1,/,i,/,/,/,i
COc1cc2c(cc1OC)CN(C(=O)CCOc1ccccc1)CC2,?,?,-3,?,2%,i
CC[n+]1c(/C=C2\C=C(C)CC(C)C2)sc2ccccc21 (centres undefined),23µM*,i,17,2%,-6%,i
Cc1ccc(CSC2=NS(=O)(=O)c3ccccc32)cc1,/,i,-10,/,/,i
O=C(Nc1ccc(S(=O)(=O)Nc2cnc3ccccc3n2)cc1)c1ccc(F)cc1,-5%,i,-11,7.3µM*,70%,i
CCOc1ccccc1NC(=O)Cn1c(=O)n(-c2ccc(F)cc2)c(=O)c2c3c(sc21)CN(C(C)=O)CC3,/,i,/,/,/,i
COc1cccc(CNC(=O)COC(=O)c2cc([N+](=O)[O-])ccc2N2CCCC2)c1,2%,7.3µM*,0,-9%,-12%,i
